Laboratory results from PubChem BioAssay (EPA / NIEHS).
Several values for one entry are separate records, joined by “and”; a condition that tells them apart may be missing. Equal values may be shown once. Activity calls are given as the source filed them. How the source made its calls: active means hit-call score of the fitted dose curve at least 0.9, where 1 is the maximum; inactive means score below 0.9.

read-out: Basic fibroblast growth factor (bFGF), FGF2 (gene 2247); experiment: BSK_MyoF_bFGF: BioMAP Diversity Plus: MyoF Assay for Basic fibroblast growth factor (bFGF) Biomarker Activity (AID 2284246); conditions: primary human lung fibroblasts
Description: BSK_MyoF is a cell-based, multiplexed-readout assay that uses lung fibroblasts, a human […] primary cell, with measurements taken at 24 hours after chemical dosing in a microplate: 96-well plate.BSK_MyoF_bFGF is an assay component measured in the BSK_MyoF assay. It measures bFGF antibody related to regulation of gene expression using ELISA technology.Data from the assay component BSK_MyoF_bFGF was analyzed at the endpoint, BSK_MyoF_bFGF, in the positive analysis fitting direction relative to DMSO as the negative control and baseline of activity. Using a type of binding reporter, gain or loss-of-signal activity can be used to understand protein changes. To generalize the intended target to other relatable targets, this assay endpoint is annotated to the 'growth factor' intended target family, where the subfamily is 'basic fibroblast growth factor '.
The levels of cell surface (or secreted, indicated by the prefix "s") biomarker endpoints were measured by ELISA. Overt cytotoxicity to cells in confluent adherent cultures (all systems other than the BT system) was assessed by measuring total protein levels using sulforhodamine B (SRB) staining in parallel cultures at the time of biomarker measurements, indicated as SRB endpoints. For proliferation assays for adherent cell types, individual cell types are cultured at sub-confluence and relative cell numbers quantified by SRB staining at time points optimized for each system (48 h: 3C and CASM3C systems; 72 h: BT and HDF3CGF systems; 96 h: SAg system). SRB was performed by staining cells with 0.1% SRB after fixation with 10% TCA and reading wells at 560 nm.Viability and proliferation of PBMC (T cells) was quantified by Alamar Blue reduction for the SAg and BT systems. For PBMC viability (referred to as PBMC Cytotoxicity within the assay endpoint names), cells were plated (75,000/well in a 96-well plate) and then chemical samples added for 1 h before addition of activators, SEB and TSST-1 (20 ng/mL final concentration each). Cells were incubated for 90 h. Then, Alamar Blue (20 uL/well) (Invitrogen, Cat DAL1100) was added for 6 h, and the plates were read with a fluorescence microplate reader at 546/580 nm (excitation/emission). For PBMC proliferation, cells were plated and activated as above but incubated for only 16 h prior to addition of Alamar Blue. Plates were read after 6 h.

Row | SMILES | outcome | AC50
1 | CCCCCCCCCCCC(C)=O | inactive | –
2 | C=CC(=O)OCC(C)OCC(C)OCC(C)OC(=O)C=C (stereo not given) | – | 31.1 µM (active)
3 | C=CC(=O)NC(C)(C)C | inactive | –
4 | CC(Cl)COP(=O)(OCC(C)Cl)OCC(C)Cl (stereo not given) | inactive | –
5 | CC(c1cc(C(C)(C)C)cc(C(C)(C)C)c1O)c1cc(C(C)(C)C)cc(C(C)(C)C)c1O | inactive | –
6 | c1ccc2sc(SSN3CCOCC3)nc2c1 | – | 28.8 µM (active)
7 | O=C(O)C(F)(F)C(F)(F)C(F)(F)C(F)(F)C(=O)O | inactive | –
8 | COC(OC)(C(=O)c1ccccc1)c1ccccc1 | inactive | –
9 | CC(C)CCCCCOC(=O)CS | inactive | –
10 | CCc1cccc(C)c1N(C(=O)CS(=O)(=O)O)C(C)COC (stereo not given) | inactive | –
11 | CC(C)[N+](C)(CCOC(=O)C1c2ccccc2Oc2ccccc21)C(C)C | inactive | –
12 | C[N+](C)(C)CCCNS(=O)(=O)C(F)(F)C(F)(F)C(F)(F)C(F)(F)C(F)(F)C(F)(F)C(F)(F)C(F)(F)F | – | 46.9 µM (active) and 47.2 µM (active)
13 | CCNc1nc(NC(C)(C)C)nc(OC)n1 | inactive | –
14 | C=C(C)C(=O)OCCCCCCCCCCCC | inactive | –
15 | CCOC(=O)/C=C\C(=O)OCC | inactive | –
16 | O=C(Oc1ccccc1)c1ccccc1C(=O)Oc1ccccc1 | inactive | –
17 | CCCCCC1=CCCC1=O | inactive | –
18 | C=CCCCCCCCCC=O | inactive | –
19 | CCC1(C)C(=O)N(Cl)C(=O)N1Cl (stereo not given) | inactive | –
20 | CCOC(=O)C1=NN(c2ccc(Cl)cc2Cl)C(C)(C(=O)OCC)C1 (stereo not given) | inactive | –

Row | SMILES | outcome | AC50
21 | CC=C(C)C=CC=C(C)C | inactive | –
22 | C=CC(=O)OCCCCCCCC(C)C | inactive | –
23 | CC/C=C\C/C=C\C/C=C\CCCCCCCC(=O)OC | – | 9.83 µM (active)
24 | Fc1ccc(Br)cc1 | inactive | –
25 | COc1ccc(C(=O)/C(Br)=C\C(=O)O)cc1 | inactive | –
26 | CCOC(=O)C1=NOC(c2ccccc2)(c2ccccc2)C1 | inactive | –
27 | Clc1cc(Cl)c(Cl)c(Cl)c1Cl | inactive | –
28 | CC1=CC=C(C(C)C)CC1 | inactive | –
29 | O=C1CCCCCCCCCCC1 | inactive | –
30 | Oc1ccc(/C=C/c2cc(O)cc(O)c2)cc1 | inactive | –
31 | CCN1CN(CC)CN(CC)C1 | inactive | –
32 | CCCCCCOC(=O)CCCCC(=O)OCCCCCC | inactive | –
33 | CCCCCCCCC(CO)CCCCCC (stereo not given) | inactive | –
34 | Cc1c(O)cccc1O | inactive | –
35 | CCCCCCC=O | inactive | –
36 | C=CC(=O)NCOCCCC | inactive | –
37 | COc1ccc(C(=O)c2ccccc2)c(O)c1 | inactive | –
38 | O=C(Cl)c1c(Cl)c(Cl)c(C(=O)Cl)c(Cl)c1Cl | inactive | –
39 | O=C1CCCCCCCCCCCN1 | inactive | –
40 | C=CC(=O)OCCCCCCOC(=O)C=C | – | 34.7 µM (active)
